Each structure is given as a SMILES string. About 4,300 (8.3%) of roughly 52,000 compounds were called active. Many of the other results were omitted from the sample, so actives are more common in it than they were. Unmarked numbers belong to inactive results. No stated cut-off is given here; in the data, active means survival mostly below about 52% (no sharp cut-off); inactive means mostly above about 56%.

This assay has as its system DeltatarO mutant. The experiment in a line: growth inhibition of S. aureus wild type versus tarO mutant, primary screen, teichoic acid synthesis inhibitors, RN4220, OD600 (AID 463173). The following applies: OD600, 18 h, active compounds read low, screened at 18.75 µg/mL (by protocol).
Take `COc1ccc(-c2cc(C(F)(F)F)nc(SCC(=O)N(C)Cc3ccccc3)n2)cc1`: the survival is 44%.
For `COc1ccccc1C(=O)c1cn(CC(=O)Nc2ccccc2F)c2nc(C)ccc2c1=O` the value was 71%; for `Cc1ccccc1-c1nc(CS(=O)(=O)CC(=O)N2CCN(c3ccccc3)CC2)c(C)o1`, 65%; for `O=C(Nc1nnc(S(=O)(=O)N2CCCC2)s1)c1ccccc1Cl`, 117%.
Consider `Cc1ccc(CNC(=O)CCCCn2c(=O)c3ccccc3n(Cc3ccc(Cl)cc3)c2=O)cc1`, for which the survival is 105%.
For `CCOC(=O)c1c(C)oc2nc(C)nc(N3CCN(c4ccccc4)CC3)c12` the value was 83%; for `O=C(C1CCN(S(=O)(=O)c2ccc3c(c2)OCCO3)CC1)N1CCN(c2nc3ccccc3s2)CC1`, 109%; for `CC(C)CN(CCNC(=O)CCN1N=C(c2ccccc2)CCC1=O)CC(C)C`, 84%.
As to `Cc1ccc(-n2nc(-c3ccccc3)c3cnc4cc5c(cc4c32)OCO5)cc1C`, the survival is 127%.
For `COc1ccc(OCC(=O)NCc2ccc3c(c2)CCN3C(=O)c2cccc(C)c2)cc1`, the survival is 82%.
For `O=C(Cn1cnc2ccccc2c1=O)NCCC(=O)Nc1ccc(F)cc1` the value was 85%; for `CCOc1ccc(-n2c(C)nc3cc(C(=O)NCCC4=CCCCC4)ccc32)cc1`, -4% (active).
For the molecule `Cc1ccccc1-c1noc(-c2cc3ccccc3oc2=O)n1`, the survival was 85%.
`COc1ccc(NC(=O)c2c(NC(=O)COc3ccccc3)sc3c2CCC(C)C3)cc1` (stereo unspecified): the survival is 120%.
For `COc1ccc(NC(=O)CSc2oc(-c3cccs3)nc2S(=O)(=O)c2ccc(Br)cc2)c(OC)c1`, the survival was 57%.
For `COc1ccc(CCNC(=O)Cn2c(=O)c3sccc3n(CC(=O)Nc3cccc(C(F)(F)F)c3)c2=O)cc1OC` the value was 82%; for `Cc1cccc(NC(=O)c2cnc3sc(N4CCCC4)nn3c2=O)c1C`, 73%.
Turning to `O=C(NCc1ccc2c(c1)CCN2C(=O)c1ccc(Cl)cc1)c1ccco1`, the survival is 80%.
For `COc1ccccc1CNC(=O)CCn1c(=O)c2ccccc2n(CC(=O)Nc2ccc(C)cc2Cl)c1=O` the value was 77%; for `Cc1ccc2cccc(NC(=O)c3ccc(-c4ccc(Cl)cc4Cl)o3)c2n1`, 67%.
For `Cc1cccc(-c2nc(SCCCOc3ccc(Cl)c(C)c3)n3[nH]c(=O)cc3n2)c1` the value was 72%; for `OCc1nc2ccc(-c3ccc4nc(CO)[nH]c4c3)cc2[nH]1`, 51%; for `Cc1ccccc1-c1nc(CNC(=O)NC2CCCCC2)c(C)o1`, 67%.
Consider `O=C(CNCCCN1CCOCC1)Nc1ccc(OC(F)(F)F)cc1`, for which the survival was 99%.
Regarding `Cc1cccc(N2CCN(C(=O)c3ccc4nc(N5CCC(C)CC5)sc4c3)CC2)c1C`, the survival is 1% (active).
For `CCOc1ccc(Oc2nc(NC)nc(N3CCOCC3)n2)nn1` the value was 99%.
For `Cc1ccc(-n2nc(C)c3c(C)cc(=O)n(CC(=O)N4CCCc5ccccc54)c32)cc1` the value was 80%; for `Cc1ccc2c(c1)-c1onc(C(=O)N3CCN(c4cc(C)ccc4C)CC3)c1CO2`, 66%; for `COc1ccc(N2CCN(S(C)(=O)=O)CC2)cc1`, 86%.
Turning to `Cc1ccc(-n2ncc(C(=O)N3CCN(c4cccc(C)c4C)CC3)c2C2CCNCC2)c(C)c1`, the survival is 83%.
Regarding `CCOC(=O)CN1C(=O)c2cccnc2Oc2ccccc21`, the survival is 87%.
Turning to `COc1ccc(-c2nc3c(C#N)c[nH]n3c2NC2CCCC2)cc1`, the survival was 56%.
Regarding `O=C(Cc1ccc(NC(=O)N2CCCCc3ccccc32)cc1)Nc1ccccc1Br`, the survival was 73%.
For `O=C(Cn1nc(C(F)(F)F)c2c1CCC2)Nc1ccc(Cl)cc1` the value was 54%; for `COc1ccc(C2c3c(-c4ccc(F)cc4)n[nH]c3C(=O)N2c2ccccc2)cc1OC` (stereo unspecified), 124%; for `Cn1ccnc1SCC(=O)Nc1cc(Cl)ccc1Cl`, 68%.
For `CCc1ccc2oc(-c3ccc(NC(=O)c4cc(OC)c(OC)c(OC)c4)cc3)nc2c1` the value was 57%.
Consider `CC(=O)Nc1ccccc1-c1nc2ccccc2n(CC(=O)c2ccc(Br)cc2)c1=O`, for which the survival is 76%.
`CCC(C)NC(=O)c1c(-c2ccccc2)c(-c2ccccc2)nn(C)c1=O` (stereo unspecified): the survival was 50%.
In the case of `CC(C)(C)n1nnnc1CN1CCC(NC(=O)Nc2ccc(F)cc2)CC1`, the survival is 102%.
For `O=C(CCCn1c(=O)c2cccn2c2ccccc21)Nc1cccc(Cl)c1` the value was 41% (active).
`O=C(Nc1ccc(-c2nc3cc(Cl)ccc3o2)cc1)c1cc2ccccc2o1`: the survival is 52%.
For `Cc1ccc(C)c(CN2CCC(CNC(=O)Cn3ncc4c([nH]c5ccccc54)c3=O)CC2)c1` the value was 70%; for `CCN1CCN(CCCNC(=O)c2cnn(-c3ccc(C)cc3C)c2C2CCN(C(=O)OC(C)(C)C)CC2)CC1`, 144%.
For `CCOC(=O)c1cc2c(=O)n3ccccc3nc2n(CC2CCCO2)c1=NC(=O)c1cc(C)cc(C)c1` (stereo unspecified) the value was 44% (active); for `CCOc1ccc(CC(=O)NCCc2csc3nc(-c4ccccc4F)nn23)cc1`, 91%; for `COc1ccc(CNC(=O)CCc2c(C)nn(-c3ccc(N4CCOCC4)nn3)c2C)c(OC)c1`, 85%.
For `COc1cc(C(CC(=O)Nc2ccc(C)c(F)c2)N2Cc3ccccc3C2=O)cc(OC)c1OC` (stereo unspecified) the value was 93%; for `CC(CNC(=O)C1CCN(Cc2cc3ccccc3n2Cc2ccccc2)CC1)c1ccccc1` (stereo unspecified), 47% (active); for `COc1ccc(OC)c(-c2cc(C(=O)NCc3ccc(Cl)cc3)no2)c1`, 47%.
As to `Cc1cccc(Cn2cc(S(=O)(=O)c3cccc(C)c3)c(=O)c3cc(F)c(N4CCOCC4)cc32)c1`, the survival was 76%.
For `COc1ccc(CCNC(=O)c2cc(C)nc3c2c(C)nn3-c2ccccc2)cc1OC` the value was 92%.
For `CCOCCCn1c(SCC(=O)NCc2ccccc2)nc2c(sc3ccccc32)c1=O` the value was -5% (active); for `O=C(CSc1nnc(-c2cccc(F)c2)c(-c2cccc(F)c2)n1)NC1CCCCC1`, 73%.
For `O=C(C1CCCN(S(=O)(=O)c2cccs2)C1)N1CCN(c2ccccc2F)CC1` (stereo unspecified) the value was 85%.
As for `COc1cccc(C(=O)NCc2nc(-c3ccccc3)no2)c1OC`, the survival is 43% (active).
For `COc1cccc(N2CC(NC(=O)CCCc3ccccc3)CC2=O)c1` (stereo unspecified) the value was 69%; for `O=C1C(c2nc3ccccc3[nH]2)=C(O)c2ccccc21`, 74%.
For `COc1ccc(OCCCn2c(=O)oc3ccc(C)cc32)cc1` the value was 39%; for `Cc1noc(-c2ccc(-c3noc(-c4ccccc4)n3)cc2)n1`, -4% (active); for `CC1CCc2c(sc3nnn(Cc4ccc(F)cc4)c(=O)c23)C1` (stereo unspecified), -1% (active).
As to `O=C(c1ccc(CS(=O)c2ccccc2Cl)o1)N1CCN(c2cccc(Cl)c2)CC1` (stereo unspecified), the survival is 51% (active).
For `Cc1cc(C)c(NC(=O)C2CCN(c3nnc(C)c4c(C)n(-c5ccccc5)nc34)CC2)c(C)c1` the value was 52% (active); for `Cc1cc(C)c(S(=O)(=O)Nc2cc(-c3cn4ccccc4n3)ccc2C)cc1C`, 56%; for `CCCCC(=O)Nc1ccc(C(=O)OCc2cc(=O)n3ccsc3n2)cc1`, 75%.
With `CCc1cccc(NC(=O)C(Cc2ccccc2)NS(=O)(=O)c2ccc3c(c2)c(=O)n(C)c(=O)n3C)c1` (stereo unspecified), the survival was 54%.
For `CC(CCc1ccccc1)NC(=O)Cn1c(=O)nc(-c2ccccc2)c2cc(Cl)ccc21` (stereo unspecified) the value was 80%; for `Cn1c(SCC#N)nc2c(c1=O)C1(CCCCC1)Cc1ccccc1-2`, 103%.
For `COc1ccccc1NC(=O)c1cc(S(=O)(=O)N2CCN(c3ccccc3Cl)CC2)ccc1F` the value was 102%; for `N#C/C(=C\c1cn(Cc2ccc(C#N)cc2)c2ccccc12)C(=O)NCc1ccco1`, 67%; for `Cc1cc2oc(C(=O)Nc3sc4c(c3C(=O)NCC3CCCO3)CCC4)cc(=O)c2cc1C` (stereo unspecified), 36% (active).
For `CCn1cc(C(=O)N2CCN(c3ccc(OC)cc3)CC2)c(=O)c2cc(S(=O)(=O)N(C)C3CCCCC3)ccc21` the value was 122%.
Regarding `CCCCSCCCNC(=O)CN1C(=O)COc2ccc(S(=O)(=O)N3CCCC3)cc21`, the survival is 66%.
In the case of `Cc1ccc(CCNC(=O)CCSCc2ccccc2Cl)cc1`, the survival was 20% (active).
As to `Cc1cccc(Nc2nc3nonc3nc2N/N=C\c2cccs2)c1C`, the survival is 69%.
For `CC1CCC(NC(=O)CCc2cn(Cc3ccc(F)cc3)c3ccccc23)CC1` (stereo unspecified) the value was 60%; for `Cc1ccc(S(=O)(=O)c2nnn3c2nc(N2CCCCC2)c2sccc23)cc1`, 104%.
For `Cc1cc(N2CCC(C(O)(c3ccccc3)c3ccccc3)CC2)nc(C)n1` the value was 108%; for `CCOc1ccc(NC(=O)Cn2c(=O)n(-c3ccccc3)c(=O)c3c4c(sc32)CCCC4)cc1`, 90% (active); for `CCOc1ccc(N(Cc2ccccc2)C(=O)c2nc(SC)ncc2Cl)cc1`, 72%.
On to `O=C(CSc1nccn1Cc1ccccc1)Nc1nc2ccccc2s1`, for which the survival is 117%.
For `COc1cc(/C=C(\C#N)c2nc3ccc(C)cc3[nH]2)ccc1OCc1ccc(C)cc1` the value was 59%.
With `CCCN1C(=O)C2(c3ccccc31)c1c(oc3ccccc3c1=O)C(=O)N2CCCOC(C)C` (stereo unspecified), the survival is 48%.
For `CCOC(=O)c1cnc2c(C)cc(C)cc2c1Nc1ccc(N2CCOCC2)cc1` the value was 14% (active); for `O=C(NC1CCCCC1)c1ccc2c(c1)N(Cc1cccc(Cl)c1)C(=O)c1ccccc1S2=O` (stereo unspecified), 101%.
For `COc1ccc2c(=O)c(NC(=O)Nc3ccc(F)cc3F)c[nH]c2c1` the value was 92%; for `CCCCOc1ccc(C(=O)NCCc2csc3nc(-c4ccccc4F)nn23)cc1`, 84%.
For `COc1ccc(-c2cc(C(=O)Nc3ccn(Cc4ccc(C)cc4)n3)no2)cc1OC` the value was 57%.
As to `O=C(NC1CC(=O)N(c2ccccc2)C1)C(c1ccccc1)c1ccccc1` (stereo unspecified), the survival is 89%.
For `CCC(=O)Nc1nnc(S(=O)(=O)N2CCc3ccccc32)s1` the value was 76%.
In the case of `O=C(CNCC1CCCO1)NCc1ccco1` (stereo unspecified), the survival was 97%.

These data come from PubChem BioAssay AID463173 (ICCB-Longwood Screening Facility, Harvard Medical School, 2010).
